In all, about 310,000 compounds went through this assay and about 1,500 (0.48%) were called active.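 How the source made its calls: active means initial fluorescence not abnormally high and integrated response B-score, plate-corrected, over 3 SD above library mean; inactive means the rest.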 Shown is part of a subset that was picked to be rich in actives.

In this test the target is High affinity choline transporter 1 (Homo sapiens) (UniProt Q9GZV3). Briefly: CHT positive allosteric modulators, primary screen, cell-based, membrane potential dye, choline EC20 (AID 488977). As to conditions: CHT-expressing cells, at 10 µM, LV-AA mutant CHT in HEK293 cells; active compounds read high.
Chain of High affinity choline transporter 1 (Homo sapiens) (Q9GZV3 whole entry, looked up): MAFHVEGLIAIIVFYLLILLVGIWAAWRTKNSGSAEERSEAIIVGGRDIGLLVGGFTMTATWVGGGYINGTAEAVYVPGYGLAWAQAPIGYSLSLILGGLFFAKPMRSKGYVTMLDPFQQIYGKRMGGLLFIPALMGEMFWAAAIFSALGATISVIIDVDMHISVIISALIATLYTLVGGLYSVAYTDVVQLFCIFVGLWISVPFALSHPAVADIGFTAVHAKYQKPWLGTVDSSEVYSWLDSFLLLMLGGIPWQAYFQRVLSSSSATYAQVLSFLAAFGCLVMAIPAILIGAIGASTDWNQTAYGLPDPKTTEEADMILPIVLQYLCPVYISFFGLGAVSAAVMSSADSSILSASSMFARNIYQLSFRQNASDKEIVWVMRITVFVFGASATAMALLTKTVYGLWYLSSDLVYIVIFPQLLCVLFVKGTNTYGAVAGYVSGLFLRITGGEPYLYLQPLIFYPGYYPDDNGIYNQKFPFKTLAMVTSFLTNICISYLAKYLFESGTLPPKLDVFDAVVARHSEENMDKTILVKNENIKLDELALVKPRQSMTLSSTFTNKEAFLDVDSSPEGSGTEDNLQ
In the case of `CCN(CC(=O)Nc1c(F)cccc1F)C(=O)c1ccc(-c2ccccc2)cc1`, the B-score entry is “inactive”.

Turning to `CCOC(=O)[C@H]1[C@H]2COc3ccc(Cl)cc3[C@@H]2N2C(=O)c3cc(C)ccc3NC(=O)[C@@]12C`, the B-score entry is “inactive”.

As to `CCCCCCCNC(=O)C1(CC2CC(c3cccc(Br)c3)=NO2)CCN(C(=O)c2cc(OCC)c(OCC)c(OCC)c2)CC1` (stereo not drawn), the B-score result was “inactive”.

Turning to `Cc1c(CCOC(=O)CC23CC4CC(CC(C)(C4)C2)C3)sc[n+]1Cc1ccc([N+](=O)[O-])cc1`, the B-score is 8.47 (active).

As for `COc1cc(C(=O)NCC(=O)NCCSc2ccc(Br)cc2)cc(OC)c1OC`, the B-score entry was “inactive”.

As to `Cc1nnc(SCCCn2c(N3CCCCC3)nc3c2c(=O)[nH]c(=O)n3C)s1`, the B-score result is “inactive”.

Regarding `CCC(C)(C)NC(=O)c1cc([N+](=O)[O-])ccc1N1CCCCC1`, the B-score entry is “inactive”.

Turning to `CCN1C(=O)[C@@H]2[C@@H](c3ccc(-c4ccc(OC)cc4)c(OC)c3)N3CCC[C@@]3(C(=O)OC)[C@@H]2C1=O`, the B-score result was “inactive”.

With `CC(C)(C)Nc1nc(-c2ccccn2)nc2ccccc12`, the B-score was 6.37 (active).

In the case of `O=[N+]([O-])c1ccc(N2CCNCC2)cc1NCc1cccnc1`, the B-score is 6.95 (active).

Take `COc1cc2c(cc1OC)C(C(C)C)=NC(C)(C)C2`: the B-score entry was “inactive”.

For `O=C(Nc1ncccc1O)c1ccc(S(=O)(=O)N2CCCC2)cc1`, the B-score entry is “inactive”.

As for `COc1ccc(/C=N/NC(=O)c2cc(-c3cccc(C)c3)nc3ccccc23)cc1O`, the B-score result is “inactive”.

Regarding `Cc1ccc(CNC(=O)c2cc(-c3ccccc3C)n(CC3CC(c4cccc([N+](=O)[O-])c4)=NO3)n2)cc1` (stereo not drawn), the B-score entry is “inactive”.

For `C=CCOc1cccc(C2C(C(=O)c3ccc(C)o3)=C(O)C(=O)N2c2nnc(C)s2)c1` (stereo not drawn), the B-score result was “inactive”.

`COc1ccc(CCNC(=O)C(=O)NCC2CCCN2S(=O)(=O)c2cccs2)cc1OC` (stereo not drawn): the B-score result was “inactive”.

In the case of `Cc1cc(/C=N/NC(=O)CC2(C)OCCO2)c(C)n1-c1ccc(Cl)c(Cl)c1`, the B-score entry is “inactive”.

Turning to `Cc1ccc(Oc2nc(-c3ccccn3)nc3ccccc23)cc1`, the B-score result is “inactive”.

Regarding `CCCCN(CCCC)CC(O)Cn1c2ccccc2c(=O)c2ccccc21` (stereo not drawn), the B-score is 8.77 (active).

`Cc1noc(C)c1CSCC(=O)Nc1ccc(Br)cc1Cl`: the B-score entry is “inactive”.

With `CC(C)c1nc2sc3c(c2c(=O)n1N)CC(C)(C)OC3`, the B-score entry was “inactive”.

Consider `Cn1c(=O)n(C)c2cc(C(=O)Nc3ccc4c(c3)OCO4)ccc21`, for which the B-score was 6.95 (active).

On to `COc1ccc(C2CC(=O)Nc3cc(C)c(C)cc32)c(OC)c1OC` (stereo not drawn), for which the B-score result is “inactive”.

Take `O=C(CSC1=NS(=O)(=O)c2cc(F)ccc2N1)Nc1ccccc1F`: the B-score result was “inactive”.

`O=C(NCCCc1ccccc1)C(=O)NCC1OCCN1S(=O)(=O)c1ccccc1` (stereo not drawn): the B-score result is “inactive”.

As for `CC(C)Oc1ccc(S(=O)(=O)N2CCOCC2)cc1NC(=O)C1CSC2(C)CCC(=O)N12` (stereo not drawn), the B-score result was “inactive”.

For `Cc1cc(OCC(=O)N(C)c2c(N)n(Cc3ccccc3)c(=O)[nH]c2=O)c(C(C)C)cc1Cl`, the B-score entry was “inactive”.

For the compound `O=C1CCCCC1Sc1ccc(Cl)cc1[N+](=O)[O-]` (stereo not drawn), the B-score entry is “inactive”.

Consider `COC(=O)c1c(C)[nH]c(C)c1-c1ccc([N+](=O)[O-])cc1`, for which the B-score result was “inactive”.

Take `CC(OC(=O)CCCc1c[nH]c2ccccc12)C(=O)Nc1ccc(S(N)(=O)=O)cc1` (stereo not drawn): the B-score entry is “inactive”.

For `CCN(CC)CCn1c2c(c(SCC(=O)Nc3nc4ccccc4s3)nc1=O)CCCC2`, the B-score entry was “inactive”.

Consider `O=C(N/N=C/c1cc(Br)c(O)c([N+](=O)[O-])c1)C(O)(c1ccccc1)c1ccccc1`, for which the B-score result is “inactive”.

On to `O=C1c2ccccc2C(=O)c2c1cccc2N1CCN(Cc2ccccc2)CC1`, for which the B-score result was “inactive”.

Regarding `C#CCOCCOCCOCCNc1nc(N2CCN(C(=O)CCCCCCCCCCNC(=O)Cn3cc(CCCCCN)nn3)CC2)nc(N2CCN(C(=O)CCCCCCCCCCNC(=O)[C@H](CO)n3cc(CCCSC)nn3)CC2)n1`, the B-score result is “inactive”.

For the compound `Cn1c(=NC(=O)c2ccco2)sc2cccc(F)c21`, the B-score result was “inactive”.

For `Cc1cc(C)c(S(=O)(=O)N2CCCC2CNC(=O)c2ccc3c(c2)OCO3)c(C)c1` (stereo not drawn), the B-score result is “inactive”.

In the case of `CC1CCC2(CC1)NC(=O)N(CC(=O)c1ccc3c(c1)OCO3)C2=O` (stereo not drawn), the B-score result is “inactive”.

In the case of `O=C(CCCn1c(SCC(=O)c2ccc(F)cc2)nc2ccccc2c1=O)NCc1ccco1`, the B-score result is “inactive”.

`CCOc1cc(C(=O)Nc2ccc(S(=O)(=O)Nc3cnc4ccccc4n3)cc2)cc(OCC)c1OCC`: the B-score result is “inactive”.

Take `CCCNC(=O)c1ccc(N2CCC3(CC2)CC(c2cccc(Br)c2)=NO3)c(NC(=O)c2ccco2)c1`: the B-score entry was “inactive”.

For `O=C(Nc1ccc2c(c1)OCO2)c1ccc(N2C(=O)c3ccccc3C2=O)cc1`, the B-score entry was “inactive”.

With `CCN(CC)C(=O)N(CC)Cc1ccccc1`, the B-score result is “inactive”.

Consider `CCn1cc(C(=O)NCCO)c(=O)c2cc(F)c(N3CCN(C)CC3)cc21`, for which the B-score entry is “inactive”.

Consider `COc1ccc2nc(/N=C(\N)NC(=O)Nc3ccccc3)nc(C)c2c1`, for which the B-score result is “inactive”.

`CCOc1ccc(C2c3[nH]c4ccccc4c3CCN2Cc2cccn2-c2ncccn2)cc1` (stereo not drawn): the B-score was 6.79 (active).

Take `COc1ccc(C(=O)C2CCCN(C(=O)c3ccc(OC)o3)C2)c(C)c1` (stereo not drawn): the B-score entry was “inactive”.

For the compound `CCn1c(C)cc(=O)cc1-c1ccc(Cl)cc1`, the B-score result is “inactive”.

As to `CCCn1c(C)cc(-c2csc(NC(=O)CCc3nc4ccccc4c(=O)[nH]3)n2)c1C`, the B-score result was “inactive”.

`CCCCCCSc1ccc([C@@H]2[C@@H]3C(=O)N(CC)C(=O)[C@@H]3[C@]3(C(=O)OC)CCCCN23)cc1OC`: the B-score result was “inactive”.

As for `COc1cccc(N2CC(NC(=O)c3ccc4ccccc4c3)CC2=O)c1` (stereo not drawn), the B-score result was “inactive”.

With `CN(C(=O)c1cc2c(=O)n3ccccc3nc2s1)C1CCCCC1`, the B-score entry is “inactive”.

As for `Cn1c(=O)n(C)c2cc(C(=O)Nc3ccc(Br)cc3)ccc21`, the B-score result was “inactive”.

In the case of `COc1cccc(CC2(CO)CCCN(Cc3ccc(OC(F)F)cc3)C2)c1` (stereo not drawn), the B-score result is “inactive”.

Take `COc1ccc2c(c1)[C@H]1[C@H](CO2)[C@H](c2ccccc2)[C@]2(C)C(=O)Nc3cc(F)c(F)cc3C(=O)N12`: the B-score result is “inactive”.

`COc1ccccc1C(=O)Nc1ccccc1C(=O)Nc1ccccc1`: the B-score result is “inactive”.

As for `O=C(Nc1ccc(Cl)cn1)c1cnn2cccnc12`, the B-score result is “inactive”.

Take `O=C(Cc1ccc(S(=O)(=O)N2CCOCC2)s1)N1CCN(c2ccc(C(F)(F)F)cc2[N+](=O)[O-])CC1`: the B-score entry was “inactive”.

For `CCn1c(/C=C/Nc2ccccc2)[n+](CC)c2ccc(C(=O)OCC(F)(F)F)cc21`, the B-score was 7.01 (active).

On to `O=C(CSc1nnc(-c2ccccc2)o1)N1CCOCC1`, for which the B-score entry is “inactive”.

Take `COc1ccccc1N(C)S(=O)(=O)c1ccc(Cl)c(C(=O)Nc2ccncc2)c1`: the B-score result is “inactive”.

For the compound `Cc1cc(C)c(S(=O)(=O)n2cc(C(C)C(N)C(=O)O)c3ccccc32)c(C)c1` (stereo not drawn), the B-score entry was “inactive”.

Consider `Cc1cccc(N(Cc2ccccc2)C(=O)c2ccccc2F)c1`, for which the B-score result is “inactive”.

For the compound `COc1ccccc1C1C2=C(COC2=O)Nc2cc3c(cc21)OCO3` (stereo not drawn), the B-score entry is “inactive”.

For the compound `COc1ccc(C(CNC(=O)c2cccc(NS(=O)(=O)c3ccc(C)c(F)c3)c2)N2CCCC2)cc1` (stereo not drawn), the B-score entry is “inactive”.

For `Cc1ccc(-c2cc(=O)[nH]c(NCc3ccccc3)n2)cc1`, the B-score entry was “inactive”.

Turning to `Cc1cccc(-c2nc(Nc3ccc(O)cc3)c3ccccc3n2)c1`, the B-score entry is “inactive”.

With `CCN1C(=NCCc2cccnc2)N[C@@H](c2ccccc2)C(C(=O)OC)=C1C`, the B-score result was “inactive”.

Take `O=C(Nc1ccccc1N1CCN(c2ccccc2)CC1)c1cccc(F)c1`: the B-score was 7.46 (active).

As for `Nc1ccccc1SCc1cc([N+](=O)[O-])cc2c1OCOC2`, the B-score was 7.8 (active).

Take `CC(=O)Oc1ccc(-c2nc3c(C)cccc3c(=O)o2)cc1`: the B-score entry is “inactive”.

With `Cc1cc(=O)oc2c(C)c(OC(C)C(=O)NC3CCN(Cc4ccccc4)CC3)ccc12` (stereo not drawn), the B-score was 6.43 (active).

For `OCc1ccc(-c2ccccc2)c(-c2ccccc2)c1`, the B-score entry was “inactive”.

`CCOC(=O)c1cc2ccccc2n1CC(=O)c1ccccc1`: the B-score result was “inactive”.

For `COc1ccc(NC(=O)CCC(=O)N2CCN(S(=O)(=O)c3ccc(C)cc3)CC2)c(OC)c1`, the B-score result is “inactive”.

Turning to `C#CCOCCOCCOCCNc1nc(N2CCN(C(=O)CCCCCCCCCCNC(=O)[C@H](CCCCN)n3cc(C)nn3)CC2)nc(N2CCN(C(=O)CCCCCCCCCCNC(=O)[C@H](CO)n3cc(CCCSC)nn3)CC2)n1`, the B-score is 7.24 (active).

As for `CN1CCN(c2nc(Nc3ccc(O)cc3)nc3ccccc23)CC1`, the B-score is 6.97 (active).

On to `Cc1cccn2c(=O)c3cc(C(=O)NCCN4CCOCC4)c(=N)n(Cc4cccnc4)c3nc12`, for which the B-score entry was “inactive”.

Regarding `CCN(CC)CCn1c2c(c(SCC(=O)Nc3ccc(C(C)C)cc3)nc1=O)CCC2`, the B-score entry is “inactive”.

For the compound `O=C(COC(=O)C1CCN(S(=O)(=O)c2ccc3c(c2)OCCO3)CC1)Nc1ccccc1OC(F)F`, the B-score is 6.95 (active).

On to `Clc1c(OCCCn2ccnc2)ccc2ccccc12`, for which the B-score entry was “inactive”.

As to `CCN1C(=O)[C@H]2[C@@H](c3ccc(SC4CCCCC4)c(OC)c3)N[C@@](Cc3ccccc3)(C(=O)OC)[C@H]2C1=O`, the B-score entry is “inactive”.

On to `CN(/N=C/c1ccccc1)C(=S)c1ccccc1`, for which the B-score entry was “inactive”.

Regarding `CC(C)c1ccc(S(=O)(=O)N2CCN(C(=O)CN3C(=O)NC(C)(c4ccccc4)C3=O)CC2)cc1` (stereo not drawn), the B-score result is “inactive”.

As to `O=C(NCCC1=CCCCC1)C1CCN(Cc2cnn(-c3ccccc3)c2-n2cccc2)CC1`, the B-score was 6.26 (active).

Regarding `Cc1ccc(OCCCn2c(=O)oc3ccccc32)cc1`, the B-score result was “inactive”.

Turning to `CC1(C)CC[C@]2(C(=O)O)CC[C@]3(C)C(=CCC4[C@@]5(C)CC[C@H](O)C(C)(C)C5[C@H](O)C[C@]43C)[C@@H]2C1` (stereo partly drawn), the B-score result is “inactive”.

For the compound `Cc1ccc(OCC(=O)Oc2ccccc2[N+](=O)[O-])cc1`, the B-score result was “inactive”.

On to `Cc1nnc(C)c2c(C)n(N)c(C)c12`, for which the B-score was 9.77 (active).

As to `CN1CCN(c2nc3c(c(=O)[nH]c(=O)n3C)n2Cc2cccc3ccccc23)CC1`, the B-score result is “inactive”.

Turning to `COc1ccc(Cn2c(-c3ccc(Cl)cc3)c[n+]3ccccc23)cc1`, the B-score is 7.07 (active).

Turning to `c1ccc(C2c3[nH]c4ccccc4c3CCN2Cc2cccn2-c2cccnc2)nc1` (stereo not drawn), the B-score result is “inactive”.

For `C=CCNc1nnc(C)c2ccccc12`, the B-score was 7.04 (active).

As to `CCOCCCNc1nc(-c2ccccc2)nc2ccccc12`, the B-score entry is “inactive”.

In the case of `Cc1cccn2c(=O)c3cc(C(=O)N4COCC4(C)C)n(C)c3nc12`, the B-score entry is “inactive”.

Regarding `O=C(c1ccccc1F)N(Cc1ccccc1)Cc1ccccc1`, the B-score was 6.51 (active).

For `COc1cc2c(cc1OC)C(Nc1ccc(S(N)(=O)=O)cc1)=NC(C)(C)C2`, the B-score is 9.17 (active).

Take `CC1CCc2[nH]c3ccc(C(=O)N(C)CC(=O)Nc4cccc(F)c4)cc3c2C1` (stereo not drawn): the B-score result was “inactive”.

Consider `N=c1c2c3c(sc2ncn1N)CCCCC3`, for which the B-score entry was “inactive”.

Source of the values: PubChem BioAssay AID488977 (Johns Hopkins Ion Channel Center, 2010).
